An excerpt weighted towards active compounds, which were near 6.5% of everything screened.
VACV Venus inh: qHTS for Stage-Specific Inhibitors of Vaccinia Orthopoxvirus: Venus Reporter Primary qHTS; AID 720580, 2013; hit rate 0.46% among 330,000; Vaccinia virus Venus reporter expression, fluorescence; Potency, µM (highest dose often 36.5 µM), inactives show at the top dose activity change, negative = inhibition, usual class: inhibitors; calls by dose curve; tested in A549 cells; also: potency is read from the fitted curve at half-maximal effect; nearly all actives have a fitted effect of over 30% in size
Marburg entry inh: qHTS for inhibitors of binding or entry into cells for Marburg Virus; Marburg virus pseudotyped entry inhibition, cell reporter; hit rate 1.8% among 300,000; Potency, µM (highest dose often 37.8 µM), for inactives: at the highest dose activity change, negative = inhibition, usual class: inhibitors; AID 540276, 2011; calls by dose curve; tested in HEK293 cells; also: potency is read from the fitted curve at half-maximal effect
FMDV inh: High Throughput Screening for Foot and Mouth Disease Virus Antivirals; Potency, µM (doses to about 57.9 µM), for inactives: at the top dose activity change, negative = inhibition, hits mostly inhibitors; FMDV antiviral cell-based qHTS; hit rate 1.2% among 410,000; calls by dose curve; tested in HEK293T cells; also: read-out not given here; potency is read from the fitted curve at half-maximal effect; nearly all actives have a fitted effect of over 45% in size
HCMV antiviral: qHTS Assay for inhibitors of the human cytomegalovirus (HCMV). HFF cells, HCMV-luciferase reporter, 72 h; active compounds read low. activity change, negative = inhibition, % at 57.5 µM. hit rate 4.5% among 410,000; in the data active = activity change below about -60%; inconclusive = no clear call, values can overlap the other calls; inactive = above about -39%
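Two-dose cell screen: HFF monolayers treated with compounds and infected with luciferase-expressing HCMV at 1 PFU/cell, 72 h at 37C, then lysed for luciferase measurement.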
Lassa entry inh: qHTS for Inhibitors of binding or entry into cells for Lassa Virus. Potency, µM (highest dose often 37.9 µM), inactives show at the highest dose activity change, negative = inhibition, hits mostly inhibitors. hit rate 1.2% among 300,000. Lassa virus pseudotype entry inhibition, cell reporter; calls by dose curve; tested in HEK293 cells; also: potency is read from the fitted curve at half-maximal effect; nearly all actives have a fitted effect of over 50% in size
Vaccinia mCherry: qHTS for Stage-Specific Inhibitors of Vaccinia Orthopoxvirus: mCherry Reporter Primary qHTS. hit rate 0.63% among 310,000. Potency, µM (top dose mostly 36.5 µM), without a hit: at the top dose activity change, negative = inhibition, usual class: inhibitors. Vaccinia virus mCherry reporter infection, fluorescence; calls by dose curve; tested in A549 cells; also: potency is read from the fitted curve at half-maximal effect; nearly all actives have a fitted effect of over 35% in size
An asterisk follows results filed as active; i = inactive; ? = inconclusive; . = no result given; ! = not confirmed by another sample; [ ] = remark or other dose. % is scaled to controls: 0 for no effect and ±100 for the full control effect.

SMILES | VACV Venus inh | Marburg entry inh | FMDV inh | HCMV antiviral | Lassa entry inh | Vaccinia mCherry
O=C1N/C(=N\c2ccccn2)SC1Cc1ccccc1Cl (stereo not given) | . | . | 13% | -12 | . | .
CCOc1ccc(/C=C/c2nc(C#N)c(NC(C)c3ccccc3)o2)cc1 (stereo not given) | -23% | -16%[46.1 µM] | -10% | ? | ? | -18%
Cc1cc(SCC(=O)N/N=C/c2ccccc2C(=O)O)c(C)cc1Br | -7% | 1%[46.1 µM] | -5% | -18 | -9%[46.1 µM] | i
O=S(=O)(NCc1nc2cccnc2n1Cc1ccccc1Cl)c1ccc2c(c1)CCCC2 | -14% | . | 28% | -12 | -2%[46.1 µM] | -7%
COc1ccc(C(=O)N(Cc2ccccc2)c2cccc(C)c2)cc1 | . | . | 31% | -60* | . | .
CCc1cc(/C=C/c2ccnc3ccccc23)ccc1N(C)C | 12% | . | . | . | . | ?
CC(=O)N1c2ccc(S(=O)(=O)N3CCCCCC3)cc2CC1C(=O)NC(C)C (stereo not given) | 6% | . | -10% | -85* | 4%[46.1 µM] | -5%
CC(=O)NC1=CC(=O)c2nonc2C1=O | 1.8µM* | . | . | . | . | 1.6µM*
Cc1cc(Nc2ccc(C)c(C)c2)c2ccccc2n1 | -6% | 3.2µM* | -23% | -63* | -3%[46.1 µM] | ?
COc1c(C)cc(C(=O)C2CCCN(C(=O)CCc3scnc3C)C2)cc1C (stereo not given) | -16% | . | -13% | -62* | . | -25%
COc1ccc(-c2nc3cnc(OC)nc3n(-c3ccccc3)c2=O)cc1 | . | . | -1% | . | . | .
O=C(NCc1ccccc1)C1CCCN(c2ncnc3c2nc2n3CCCCC2)C1 (stereo not given) | -17% | ? | -17% | ? | ? | -10%
CC(C)(C)c1ccc(OCCCC(=O)NNC(=O)c2ccccc2O)cc1 | ? | ? | -17% | 20 | ? | 14µM*
CC(C)(C)c1ccc(C(=O)N2CCC(=O)N([C@H](COCc3ccccc3)Cc3ccccc3)CC2)cc1 | -26% | . | -20% | -14 | . | 2%
O=c1c(-c2ccc(F)cc2)nc2cnc(N3CCOCC3)nc2n1Cc1ccc(F)cc1 | . | . | -8% | . | . | .
COc1ccc2nc(NC(=O)c3cccc(-c4cc5ccccc5oc4=O)c3)sc2c1 | 13µM* | ? | -17% | 1 | ? | ?
O=c1c(-c2cc(F)cc(F)c2)nc2cncnc2n1Cc1ccccc1 | . | . | -14% | . | . | .
c1ccc(Nc2nc3ccccc3[nH]2)nc1 | -5% | -26% | -2% | -68* | ? | -16%
Cc1cc(Br)cn2c(Cc3ccccc3C(F)(F)F)c(-c3cccc(Cl)c3)nc12 | . | . | . | 26 | . | .
CC(C)CN1CCC(CN2C(=S)NC[C@@H]2Cc2ccccc2)CC1 | . | . | . | -18 | . | .
OCCNCc1cc(Br)ccc1OCc1ccc(Cl)cc1Cl | ? | 11µM* | 0% | -17 | 11µM* | .
CN(C(=O)Cc1ccc(Cl)c(Cl)c1)C(CN1CCCC1)c1cccc(N=C=S)c1 (stereo not given) | ? | . | -17% | . | . | ?
Oc1ccccc1-[n+]1c(-c2ccccc2)cc(-c2ccccc2)cc1-c1ccccc1 | 2% | . | 28µM* | -84* | . | -6%
CN1CCc2cc(O)c(O)cc2C(c2ccccc2)C1 (stereo not given) | -13% | 13µM*! | -16% | -25 | ? | i
CCCNS(=O)(=O)c1ccc(OCC(=O)N2CCN(Cc3ccccc3)CC2)cc1 | . | ? | 0% | -37 | 18µM* | .
SMILES | VACV Venus inh | Marburg entry inh | FMDV inh | HCMV antiviral | Lassa entry inh | Vaccinia mCherry
COc1ccc(CNC(=O)c2cccc(N3CCCS3(=O)=O)c2)cc1OC | -27%[7.34 µM] | ? | ? | -85* | -15%[46.1 µM] | -22%[7.34 µM]
Cn1nc(-c2ccccc2)cc1NC(=O)Nc1ccccc1F | -10% | -3%[14.2 µM] | 44% | 29 | 3% | -5%
Cc1nc(Nc2ccc(C(=O)O)cc2)sc1-c1ccccc1 | -8% | ? | 7.1µM* | 14 | ? | i
CCc1c(C)nc2ncnn2c1N1CCC(C(=O)Nc2ccccc2)CC1 | -20% | -6% | ? | -34 | 1% | i
Clc1cccc(CNc2cc(-c3ccccc3)nc3nncn23)c1 | -25% | ? | ? | -62* | ? | -4%
COc1ccc(-c2nc3c(-c4ccccc4)cnn3cc2C)cc1F | 8% | ? | 0% | -40 | -23% | 0%
CC(C)(C)c1ccc(/C=C(\c2nc3ccccc3[nH]2)S(=O)(=O)c2ccccc2)cc1 | ? | . | 20µM* | . | . | 14µM*
COc1ccc([C@]23Cc4ccccc4[C@H](O2)C2=C(CC(C)(C)CC2=O)O3)cc1 | . | 6%[14.2 µM] | . | . | . | .
O=S(=O)(NCC1CCCO1)c1ccc(-c2ccc(S(=O)(=O)NCC3CCCO3)cc2)cc1 (stereo not given) | ? | -38%[46.1 µM] | -25% | -93* | . | ?
COc1ccccc1/C=c1\sc2nc(-c3ccccc3OC)nn2c1=O | -7% | ? | -14% | 2 | 21% | -13%
Cc1ccc(-c2ccnc(-n3ncc(C(=O)N(C)CC4CCCN(C)C4)c3C)n2)o1 (stereo not given) | -9% | . | 0% | . | . | -6%
CCCSP1(=S)NCCCO1 (stereo not given) | -14% | -2% | -8% | -101* | -6% | .
Cc1cc(N/N=C(/CCC(=O)O)C(=O)O)nc2ccccc12 | -4% | 1%[46.1 µM] | -1% | -8 | -12% | -7%
CN=C1SC(CC(=O)NCCc2ccc(OC)c(OC)c2)C(=O)N1C (stereo not given) | 7% | ? | -3% | -64*! | 7%[46.1 µM] | -10%
Nc1nc(-c2ccc(Br)cc2)cs1 | -19% | 7% | -6% | 4 | ? | -26%
CC(=O)O[C@]1(C(C)=O)CC[C@H]2[C@@H]3C[C@H](C)C4=CC(=O)CC[C@]4(C)[C@H]3CC[C@@]21C | -21% | -41% | ? | 56 | ? | -6%
CC(C)(C)c1ccc(C(=O)N2CCC(=O)N(C(COCc3ccccc3)Cc3ccccc3)CC2)cc1 (stereo not given) | ? | ? | ? | 37 | 8.2µM* | -24%
CCCc1nn2c(=O)cc(COC(=O)c3ccc(NC(=O)c4cccs4)cc3)nc2s1 | -18% | . | -15% | -96* | 12%[46.1 µM] | -1%
COc1ccc(CNc2ccnc(-c3ccc(N(C)C)cc3)n2)c(OC)c1 | . | . | 3% | . | . | .

Compound activity (PubChem)
